This note sets out measurements from PubChem BioAssay.

Calls of active or inactive are those of the source.

Homeobox protein Hox-A13 (Mus musculus), sequence (Q62424 whole entry, looked up): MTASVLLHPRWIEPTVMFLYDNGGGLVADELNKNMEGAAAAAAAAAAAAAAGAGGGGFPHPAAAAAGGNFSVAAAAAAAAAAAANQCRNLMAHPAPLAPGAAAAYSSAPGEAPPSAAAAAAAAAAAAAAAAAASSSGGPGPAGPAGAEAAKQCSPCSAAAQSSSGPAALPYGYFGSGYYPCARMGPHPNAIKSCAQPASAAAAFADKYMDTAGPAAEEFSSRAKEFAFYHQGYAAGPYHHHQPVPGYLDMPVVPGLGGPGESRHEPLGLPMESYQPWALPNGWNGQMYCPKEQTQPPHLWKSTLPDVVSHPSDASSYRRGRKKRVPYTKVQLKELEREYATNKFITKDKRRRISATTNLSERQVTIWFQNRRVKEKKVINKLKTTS

This assay concerns the target Homeobox protein Hox-A13 (Mus musculus) (UniProt Q62424). As to the kind of experiment: inhibitors of HoxA13-DNA binding, primary screen, biochemical, fluorescence polarization, labeled oligonucleotide (AID 1185). Particulars: 15 min, higher = more signal, called active from +8 up or from −8 down. For orientation: In fluorescence polarisation assays a small probe gives low polarisation when free and higher when bound to something large.
Turning to `N#Cc1ccc(NN2C(C(O)c3ccccc3)C=CC3C(=O)N(c4ccccc4)C(=O)C32)cc1` (stereo unspecified), the z-score is -2.61 (inactive). The value for `O=C(NCc1ccccc1)[C@]1(Cc2ccccc2)N=C(c2ccc(OCCCO)cc2)O[C@@H]1c1ccccc1` was -2.75 (inactive); that for `CC(C)CCC[C@@H](C)[C@H]1CC[C@@]2(C)C3=C(CC[C@]12C)[C@@]1(C)CC[C@H](OC(=O)C(C)(C)C)C(C)(C)C1CC3` (stereo partly specified) was -1.44 (inactive).

Turning to `NC(=O)NCC#Cc1ccc2c(c1)[C@]1(C(=O)N2)[C@H](c2ccc(OCCO)cc2)N2[C@H](c3ccccc3)[C@H](c3ccccc3)OC(=O)[C@H]2[C@@H]1C(=O)N1CCCCCCC1`, the z-score is -9.12 (active). The value for `[N-]=[N+]=Nc1ccccc1[C@H]1OC(c2ccc(OCCCO)cc2)=N[C@@]1(Cc1ccccc1)C(=O)NCc1ccccc1` was -2.71 (inactive). The value for `COCCOC(=O)N1C(=O)[C@@]2(c3cc(C#CCC(C(=O)OC)C(=O)OC)ccc31)[C@H](C(=O)N1CCCCCCC1)[C@H]1C(=O)O[C@H](c3ccccc3)[C@H](c3ccccc3)N1[C@@H]2c1ccc(O)cc1` was -0.454 (inactive). To `C=CC[C@]1(C(=O)NCC(O)CO)N=C(c2ccc(OCCCO)cc2)O[C@H]1c1ccccc1N=[N+]=[N-]` (stereo partly specified) belongs -3.71 (inactive); to `O=C(Nc1cc(Br)ccc1C(=O)NCc1cccc(O)c1)c1ccccc1`, -0.429 (inactive). With `CC1CC/C=C\[C@H]2OC34C=CCN(c5ccc(Cl)cc5)C(=O)[C@H]3N(C(CO)C(C)C)C(=O)[C@]4(C)C2C(=O)O1` (stereo partly specified), the z-score was -5.44 (inactive).

`CC1=C2[C@@H](CCc3ccccc3)OB(O)C[C@@H]2[C@@H]2C(=O)C=CC(=O)[C@@H]2C1`: the z-score is -6.24 (inactive). The value for `[N-]=[N+]=NCc1ccccc1C[C@]1(C(=O)NCCN2CCOCC2)COC(c2ccc(OCCCO)cc2)=N1` was -4.71 (inactive); that for `COc1ccc(CCNC(=O)[C@@H]2c3ccccc3C(=O)N(Cc3ccccc3)[C@H]2c2ccc(CO)cc2)cc1` was -3.2 (inactive); that for `C=CC[C@@]1(C(=O)NCC(O)CO)N=C(c2ccc(OCCCO)cc2)O[C@@H]1c1ccccc1` (stereo partly specified) was -4.25 (inactive). The value for `CO[C@H]1O[C@H](CO)[C@@H](OC(=O)Nc2cccc(F)c2)[C@H](OC(=O)Nc2ccc3c(c2)OCO3)[C@H]1OC(=O)Nc1ccc2c(c1)OCO2` was -7.92 (inactive); that for `COc1ccc(C#Cc2ccc3c(c2)[C@]2(C(=O)N3)[C@H](c3ccc(OCCO)cc3)N3[C@H](c4ccccc4)[C@H](c4ccccc4)OC(=O)[C@H]3[C@@H]2C(=O)N2CCN(c3ncccn3)CC2)cc1` was 1.1 (inactive).

On to `COCC(=C=CC[C@@H](O)c1ccccc1OCCO)C[C@@H](O)c1ccccn1`, for which the z-score is -6.18 (inactive). The value for `CCCN1C(=O)[C@@]2(Cc3ccccc3)N=C(c3ccc(OCCCO)cc3)O[C@H]2c2ccccc21` was -4.39 (inactive); that for `NC(=O)NCC#Cc1ccc2c(c1)[C@]1(C(=O)N2)[C@H](c2ccc(OCCO)cc2)N2[C@H](c3ccccc3)[C@H](c3ccccc3)OC(=O)[C@H]2[C@@H]1C(=O)N1CCN(c2ncccn2)CC1` was 0.314 (inactive). The value for `C=CCC(OC(C)=O)[C@@H]1[C@@H](N(Cc2cccc3ccccc23)C(=O)c2ccc(C)cc2)c2cc(OCCCO)ccc2N1C(=O)c1ccc2ccccc2c1` (stereo partly specified) was -0.0802 (inactive); that for `COc1ccc([Si](C)(C)[C@@H]2[C@@H](CC(=O)N(CCO)Cc3ccccc3)O[C@]3(C(=O)N(Cc4ccc(N5CCOC5=O)cc4)c4ccccc43)[C@H]2C)cc1` was -1.34 (inactive); that for `COc1ccccc1CN1C(=O)c2ccccc2[C@](Cc2ccccc2I)(C(=O)NCCN2CCOCC2)[C@@H]1c1ccc(CO)cc1` was -4.74 (inactive). The value for `CN(C)CCCN1C(=O)[C@@]2(Cc3ccccc31)c1ccccc1C(=O)N(Cc1ccccc1)[C@H]2c1ccc(CO)cc1` was 1.06 (inactive).

Regarding `Cc1ccc(S[C@]2(C(=O)O)CC(=O)N(Cc3ccccc3C(F)(F)F)[C@@H]2c2ccc(CO)cc2)cc1`, the z-score was -3.21 (inactive). The value for `CCOC(=O)C1=CC[C@@H](c2ccccc2)N(S(=O)(=O)c2ccc(C)cc2)[C@H]1C=C(C)C` was -0.721 (inactive); that for `COCCOC(=O)N1C(=O)[C@@]2(c3cc(C#CCNC(N)=O)ccc31)[C@H](C(=O)N1CCCCCCC1)[C@H]1C(=O)O[C@H](c3ccccc3)[C@H](c3ccccc3)N1[C@@H]2c1ccc(OCCO)cc1` was -15.8 (active). The value for `CC(C)CNC(=O)[C@@]1(C)c2ccccc2C(=O)N(Cc2ccccc2)[C@H]1c1ccc(CO)cc1` was -2.75 (inactive); that for `C=CCC(OC(C)=O)[C@@H]1[C@@H](N(Cc2ccc(-c3ccccc3)cc2)C(=O)c2cccc3ccccc23)c2cc(OCCCO)ccc2N1C(=O)c1ccc2ccccc2n1` (stereo partly specified) was -1.42 (inactive).

In the case of `COc1ccc([Si](C)(C)[C@@H]2[C@@H](CCO)O[C@]3(C(=O)N(Cc4ccccc4)c4ccc(N5C(=O)COc6ccccc65)cc43)[C@H]2C)cc1`, the z-score is -1.89 (inactive). The value for `C=C(COC)/C(=C/C[C@@H](OC(=O)c1ccncc1)c1cccc(OCCO)c1)c1cc(C(=O)OC)ccc1OC` was -4.58 (inactive).

In the case of `O=C1NC(=O)C2C1C=CC(C(O)c1ccc3c(c1)OCO3)N2Nc1ccc(Cl)cc1Cl` (stereo unspecified), the z-score is -5.9 (inactive). The value for `[N-]=[N+]=NCc1ccccc1C[C@@]1(C(=O)NCCN2CCOCC2)N=C(c2ccc(OCCCO)cc2)O[C@@H]1c1ccccc1CN=[N+]=[N-]` was -11.2 (active); that for `C[N+](C)(C)CCCCCCNC(=O)[C@@H]1C[C@@H]2C(=O)NCC(=O)N2[C@@H]1c1ccc(O)cc1` was -1.98 (inactive). On to `COC(=O)[C@@]1(Cc2ccccc2N=[N+]=[N-])N=C(c2ccc(OCCCO)cc2)O[C@H]1c1ccccc1`, for which the z-score was -3.98 (inactive). To `COCCOC(=O)N1C(=O)[C@@]2(c3cc(C#Cc4ccc(OC)cc4)ccc31)[C@H](C(=O)N1CCc3cc(OC)c(OC)cc3C1)[C@H]1C(=O)O[C@H](c3ccccc3)[C@H](c3ccccc3)N1[C@@H]2c1ccc(OCCO)cc1` belongs 2.6 (inactive); to `O=C1O[C@H](c2ccccc2)[C@H](c2ccccc2)N2[C@H]1[C@@H](C(=O)N1CCCCCCC1)[C@]1(C(=O)Nc3ccc(C#CCCO)cc31)[C@H]2c1ccc(OCCO)cc1`, -8.67 (active); to `CCCC[C@H]1OB(O)C[C@H]2C1=C(COc1ccccc1)Cn1c(=O)n(-c3ccccc3)c(=O)n12`, -7.43 (inactive).
